Read-out in test [1]: Interleukin-8 (IL8), CXCL8 (gene 3576)
In words: BSK_3C_IL8: BioMAP Diversity Plus: 3C Assay for Interleukin-8 (IL8) Biomarker Activity (AID 2283020). Conditions: primary human endothelial cells (HUVEC); actives raise or lower the signal. The method in brief: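 Primary human umbilical vein endothelial cells (3C system) were exposed to test chemical for 24 h, then IL-8 was quantified by ELISA. Responses were fitted bidirectionally against DMSO vehicle as baseline.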

Read-out in test [2]: Monokine induced gamma interferon (MIG), CXCL9 (gene 4283)
In words: BSK_3C_MIG: BioMAP Diversity Plus: 3C Assay for Monokine induced gamma interferon (MIG) Biomarker Activity (AID 2283021).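 For AC50: MIG protein level measured by immunoassay in the treated endothelial cultures.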 Conditions: primary human endothelial cells (HUVEC); actives raise or lower the signal. The method in brief:
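Primary human umbilical vein endothelial cells in the 3C system were exposed to chemical for 24 h, after which MIG was quantified by ELISA. Activity was fitted bidirectionally against DMSO as negative control and baseline.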

Test [3] concerns the target human Vitamin D Receptor (VDR), VDR (gene 7421) (UniProt P11473). In words: ATG_VDR_TRANS: Attagene TRANS-FACTORIAL HepG2 Assay for human Vitamin D Receptor (VDR) (AID 2283022; active = hit-call score of the fitted dose curve at least 0.9, where 1 is the maximum). In a few lines:
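HepG2 cells were transiently transfected with multiple GAL4-UAS reporter units, so signal reflects exogenous chimeric receptor-Gal4 activity. After 24 h compound exposure, reporter mRNA was measured by RT-PCR, fluorescent labelling and capillary electrophoresis, fitted for gain of signal versus DMSO.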

Test [4] is described as follows: BSK_3C_SRB: Viability Assessment in the BioMAP Diversity Plus: 3C Assay (AID 2283023).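 Note: fitted both ways against DMSO so a hit may be signal rise or drop.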 The conditions noted are these: primary human endothelial cells (HUVEC). The method in brief:
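Primary human umbilical vein endothelial cells in the 3C system were read 24 h after compound dosing. Total protein was stained with 0.1% sulforhodamine B after 10% TCA fixation and read at 560 nm, with bidirectional fitting against DMSO as baseline.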

Read-out in test [5]: Matrix Metallopeptidase 1 (MMP1), MMP1 (gene 4312)
In words: BSK_BE3C_MMP1: BioMAP Diversity Plus: BE3C Assay for Matrix Metallopeptidase 1 (MMP1) Biomarker Activity (AID 2283024). The conditions noted are these: primary human bronchial epithelial cells; actives raise or lower the signal. The method in brief:
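Primary human bronchial epithelial cells were dosed with test chemicals, and MMP1 levels were measured by ELISA 24 h later. Data were fitted bidirectionally against DMSO as the negative control and activity baseline.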

Read-out in test [6]: Pselectin, SELP (gene 6403)
Nature of the test: BSK_4H_Pselectin: BioMAP Diversity Plus: 4H Assay for Pselectin Biomarker Activity (AID 2283026). Conditions: primary human endothelial cells (HUVEC); actives raise or lower the signal. In a few lines: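 Primary human umbilical vein endothelial cells were exposed to test chemical for 24 h, then cell-surface P-selectin was quantified by ELISA. Activity was fitted bidirectionally against DMSO as negative control and baseline.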

The nature of test [7]: BSK_4H_SRB: Viability Assessment in the BioMAP Diversity Plus: 4H Assay (AID 2283027).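 For AC50: curves fitted both ways versus DMSO so AC50 may be loss or gain.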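 Note: cells exposed to compound for 24 h before staining.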 The conditions noted are these: primary human endothelial cells (HUVEC). In a few lines: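 Absorbance at 560 nm of SRB-stained total protein served as the viability read-out in confluent primary human umbilical vein endothelium 24 h after chemical treatment. Curves were fitted bidirectionally against DMSO as negative control.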

Test [8] can be described thus: BSK_BE3C_SRB: Viability Assessment in the BioMAP Diversity Plus: BE3C Assay (AID 2283028).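 For AC50: fitted both ways so AC50 may mark signal gain or loss versus DMSO.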 The conditions noted are these: primary human bronchial epithelial cells. The method in brief:
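Human primary bronchial epithelial cells were exposed to test chemicals for 24 h. Total protein in parallel cultures was then measured by staining with 0.1% sulforhodamine B after 10% TCA fixation, with absorbance read at 560 nm. Activity was fitted bidirectionally against DMSO.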

Read-out in test [9]: Thrombomodulin, THBD (gene 7056)
In words: BSK_3C_Thrombomodulin: BioMAP Diversity Plus: 3C Assay for Thrombomodulin Biomarker Activity (AID 2283029). The conditions noted are these: primary human endothelial cells (HUVEC); actives raise or lower the signal. The method in brief: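 Primary human umbilical vein endothelial cells (3C system) were exposed to chemical for 24 h, then thrombomodulin levels were measured by ELISA. Activity was fitted bidirectionally against the DMSO negative control as baseline.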

Read-out in test [10]: Urokinase-type plasminogen activator receptor (uPAR), PLAUR (gene 5329)
Nature of the test: BSK_4H_uPAR: BioMAP Diversity Plus: 4H Assay for Urokinase-type plasminogen activator receptor (uPAR) Biomarker Activity (AID 2283030). Conditions: primary human endothelial cells (HUVEC); actives raise or lower the signal. The method in brief: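 Primary human umbilical vein endothelial cells were exposed to chemical for 24 h before cell-surface uPAR was quantified by ELISA. Activity was fitted bidirectionally against the DMSO negative control baseline.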

Read-out in test [11]: Vascular endothelial growth factor receptor 2 (Homo sapiens) (UniProt P35968)
Nature of the test: BSK_4H_VEGFRII: BioMAP Diversity Plus: 4H Assay for Vascular endothelial growth factor receptor 2 (VEGFR2) Biomarker Activity (AID 2283031).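 For AC50: cell-surface VEGFR2 protein level quantified by ELISA.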 Conditions: primary human endothelial cells (HUVEC); actives raise or lower the signal. The method in brief:
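Primary human umbilical vein endothelial cells in the BioMAP 4H system were dosed with test chemical, and 24 h later VEGFRII was measured by ELISA. Activity was fitted bidirectionally against DMSO as negative control and baseline.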

Read-out in test [12]: Human Leukocyte Antigen - DR isotype (HLADR), HLA-DRA (gene 3122)
Nature of the test: BSK_BE3C_HLADR: BioMAP Diversity Plus: BE3C Assay for Human Leukocyte Antigen - DR isotype (HLADR) Biomarker Activity (AID 2283032). Conditions: primary human bronchial epithelial cells; actives raise or lower the signal. In a few lines:
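Human primary bronchial epithelial cells in the BE3C system were exposed to chemicals for 24 h, after which HLA-DR levels were quantified by ELISA. Activity was fitted bidirectionally, gain or loss of signal, against DMSO as negative control and baseline.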

Read-out in test [13]: Vascular cell adhesion molecule 1 (VCAM1), VCAM1 (gene 7412)
In words: BSK_4H_VCAM1: BioMAP Diversity Plus: 4H Assay for Vascular cell adhesion molecule 1 (VCAM1) Biomarker Activity (AID 2283033).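 For outcome: cell-surface VCAM-1 protein measured by ELISA.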 Conditions: primary human endothelial cells (HUVEC); actives raise or lower the signal. The method in brief:
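Primary human umbilical vein endothelial cells were exposed to chemicals for 24 h, after which VCAM-1 was quantified by ELISA. Responses were fitted bidirectionally against DMSO as negative control and activity baseline.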

Read-out in test [14]: Interferon-gamma inducible Protein 10 (IP10), CXCL10 (gene 3627)
Nature of the test: BSK_BE3C_IP10: BioMAP Diversity Plus: BE3C Assay for Interferon-gamma inducible Protein 10 (IP10) Biomarker Activity (AID 2283034). Conditions: primary human bronchial epithelial cells; actives raise or lower the signal. The method in brief: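 Human primary bronchial epithelial cells were exposed to chemicals for 24 hours, after which IP-10 levels were measured by ELISA. Data were fitted bidirectionally against DMSO, which served as the negative control and activity baseline.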

Read-out in test [15]: Monokine induced gamma interferon (MIG), CXCL9 (gene 4283)
Nature of the test: BSK_BE3C_MIG: BioMAP Diversity Plus: BE3C Assay for Monokine induced gamma interferon (MIG) Biomarker Activity (AID 2283035).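 For outcome: MIG protein measured by ELISA in BE3C cultures after 24 h of dosing.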 Conditions: primary human bronchial epithelial cells; actives raise or lower the signal. In a few lines: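 MIG level was determined by ELISA after 24 h chemical treatment of primary human bronchial epithelial cells. Values were fitted bidirectionally with DMSO as the negative control and activity baseline.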

Read-out in test [16]: Plasminogen activator inhibitor-1 (PAI1), SERPINE1 (gene 5054)
Nature of the test: BSK_BE3C_PAI1: BioMAP Diversity Plus: BE3C Assay for Plasminogen activator inhibitor-1 (PAI1) Biomarker Activity (AID 2283037). The conditions noted are these: primary human bronchial epithelial cells; actives raise or lower the signal. The method in brief: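 Human primary bronchial epithelial cells were exposed to chemical for 24 h, then PAI-1 was quantified by ELISA. Activity was fitted bidirectionally relative to the DMSO negative control baseline.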

Read-out in test [17]: urokinase plasminogen activator (uPA), PLAU (gene 5328)
Nature of the test: BSK_BE3C_uPA: BioMAP Diversity Plus: BE3C Assay for urokinase plasminogen activator (uPA) Biomarker Activity (AID 2283038).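 For outcome: uPA protein level quantified by ELISA in cell cultures; uPA read one day after compound addition.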 Conditions: primary human bronchial epithelial cells; actives raise or lower the signal. In a few lines: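 Human primary bronchial epithelial cells were exposed to chemical for 24 h, then uPA levels were measured by ELISA. Responses were fitted bidirectionally against DMSO as negative control and baseline. Parallel SRB staining of total protein gauged overt cytotoxicity.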

Read-out in test [18]: Urokinase-type plasminogen activator receptor (uPAR), PLAUR (gene 5329)
Nature of the test: BSK_BE3C_uPAR: BioMAP Diversity Plus: BE3C Assay for Urokinase-type plasminogen activator receptor (uPAR) Biomarker Activity (AID 2283039).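 For outcome: cells exposed to compound for one day before measurement.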 The conditions noted are these: primary human bronchial epithelial cells; actives raise or lower the signal. In a few lines: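 Primary human bronchial epithelial cells were dosed with chemical and harvested 24 h later; uPAR was quantified by ELISA. Activity was fitted bidirectionally against DMSO as negative control and baseline.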

In PubChem BioAssay (EPA / NIEHS) one finds outcome and AC50 data, which are given here for three molecules.

Several values for one entry are separate records, joined by “and”; a condition that tells them apart may be missing. Equal entries are not always repeated. Results filed as inconclusive are left out. More than one record can exist for a structure, and the calls need not agree. Activity calls are given as the source filed them. Rule for the calls, unless noted: active = hit-call score of the fitted dose curve at least 0.9, where 1 is the maximum; inactive = score below 0.9.

Sequence of human Vitamin D Receptor (VDR), VDR (gene 7421) (P11473 whole entry, looked up, the tested form may be a part): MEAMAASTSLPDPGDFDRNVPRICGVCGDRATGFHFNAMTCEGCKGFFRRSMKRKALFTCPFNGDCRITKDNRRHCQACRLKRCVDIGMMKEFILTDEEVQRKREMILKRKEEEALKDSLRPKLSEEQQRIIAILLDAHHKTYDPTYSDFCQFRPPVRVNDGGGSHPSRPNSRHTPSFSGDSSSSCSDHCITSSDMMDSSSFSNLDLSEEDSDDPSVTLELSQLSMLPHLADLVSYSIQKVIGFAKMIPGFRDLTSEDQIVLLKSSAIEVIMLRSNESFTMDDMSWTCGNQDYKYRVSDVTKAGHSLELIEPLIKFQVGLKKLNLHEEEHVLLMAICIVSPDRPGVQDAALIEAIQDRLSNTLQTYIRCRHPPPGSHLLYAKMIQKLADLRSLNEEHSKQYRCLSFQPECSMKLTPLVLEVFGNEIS

As for `COC(F)(C(F)F)C(F)(F)F` (stereo not given), the outcome in [1], in test [2], in test [3], in test [4], in [5] and in [6] was inactive. Further, the outcome in test [7], in [8], in test [9], in test [10], in test [11] and in test [12] was inactive. Also, the result in [13], in test [14], in test [15], in [16], in test [17] and in [18] was inactive.

The AC50 is the concentration at which the activity in the assay is half-maximal. For `CCN=C1C=CC(=C(c2ccc(N(CC)CC)cc2)c2ccc(N(CC)CC)cc2)c2ccccc21`, the half-maximal activity concentration (AC50) in test [1] was 4.77 µM (active) and 4.29 µM (active); in [2], 2.92 µM (active) and 3.32 µM (active); in test [4] it was 1.6 µM (active) and 1.67 µM (active); in test [5], 3.21 µM (active); in [6] it was 1.46 µM (active) and 957 nM (active); in [7] it was 1.76 µM (active) and 1.74 µM (active). The half-maximal activity concentration (AC50) in [9] is 4.54 µM (active) and 3.14 µM (active); in [10], 4.99 µM (active) and 2.26 µM (active); in test [12], 1.85 µM (active) and 1.69 µM (active); in test [13] it was 2.13 µM (active) and 2.05 µM (active); in test [14], 2.46 µM (active) and 2.22 µM (active); in test [15], 2.48 µM (active) and 2.92 µM (active). The AC50 in test [16] is 716 nM (active) and 210 nM (active); in [17], 2.03 µM (active); in [18], 1.93 µM (active) and 1.74 µM (active). Besides, the result in test [5], in test [8], in [11] and in test [17] was inactive.

`OCCCC(F)(F)C(F)(F)C(F)(F)C(F)(F)C(F)(F)C(F)(F)C(F)(F)C(F)(F)F`: the half-maximal activity concentration (AC50) is 19.6 µM (active) and 20.6 µM (active) in test [1]; 50.9 µM (active) and 52.6 µM (active) in test [2]; 10.5 µM (active) and 28.4 µM (active) in test [4]; 7.11 µM (active) and 55.2 µM (active) in test [5]; 32.3 µM (active) and 24.1 µM (active) in test [6]; 11.1 µM (active) and 20.8 µM (active) in test [7]. For the same molecule, the AC50 in test [8] was 51.9 µM (active) and 48.7 µM (active); in [9], 43.7 µM (active) and 56.3 µM (active); in [10], 31 µM (active) and 43.6 µM (active); in test [11], 53.5 µM (active) and 36.8 µM (active); in [12], 44.6 µM (active) and 49.9 µM (active); in test [13], 31.2 µM (active) and 45.1 µM (active). The concentration at half-maximal activity (AC50) was 32.3 µM (active) and 37.7 µM (active) in test [14]; 56.5 µM (active) and 53.4 µM (active) in test [15]; 37.8 µM (active) and 30.3 µM (active) in [16]; 55.2 µM (active) in test [17]; 49.4 µM (active) and 54.6 µM (active) in [18]. Also, in test [3], the molecule was classed as inactive.
